Compound activity deposited in PubChem BioAssay by National Center for Advancing Translational Sciences (NCATS).
IL-2 act: qHTS of IL-2 Activators | activation, % (series mostly up to about 46 µM) | 360,000 tested, 0.065% active | IL-2 activation reporter assay, cell-based qHTS; stimulated with anti-CD3/CD4/CD28 beads; in transgenic mouse T cells; in the data active = activation above about 50%; inconclusive = mostly about 30% to 49%; note: 0% is about no effect
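First, unstimulated transgenic mouse T cells were exposed to compound for 60 min. Next, anti-CD3/anti-CD4-coated beads with anti-CD28 were added. Finally, after 18 h at 37 degrees C, EGFP and DsRed were imaged.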
Nrf2 activator: qHTS of Nrf2 Activators; 410,000 tested, 0.31% active; AID 624171, 2012; AREc32 ARE-luciferase reporter (MCF7-derived line), luminescence, 24 h; Potency, µM (doses to about 46.1 µM), without a hit: top-dose activation, usual class: activators; note: potency is the fitted concentration of half-maximal effect; % of control where 0% means no effect; nearly all actives have a fitted effect of over 65% in size
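AREc32_Fluc, 1000 cells/well, OPTI-MEM + 5% FBS, o/n 37 deg C 5% CO2; 23 nL cpd by pin tool, 24 hr; Steady-Glo 30 min RT, luminescence.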
BRCA1 expr up: qHTS Assay to Identify Small Molecule Activators of BRCA1 Expression; MCF7-BRCA1-FFLuc reporter, luminescence, 48 h; response scale: scaled: vehicle 0%, 10 µM genistein 100%; Potency, µM (highest dose often 46.1 µM), without a hit: at the top dose activation, usual class: activators; 380,000 tested, 1.1% active; AID 624202, 2012; note: potency is the fitted concentration of half-maximal effect; nearly all actives have a fitted effect of over 80% in size
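MCF7 cells carrying a BRCA1-firefly luciferase reporter (2000 cells/well, phenol-red free MEM) were attached for 2 h at 37 °C, then given compounds for 48 h. Luminescence was read 15 min after luciferase reagent; activity normalized to genistein (10 microM) and DMSO.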
ELG1 DNA repair: qHTS screen for small molecules that inhibit ELG1-dependent DNA repair in human embryonic kidney (HEK293T) cells expressing luciferase-tagged ELG1; HEK293T ELG1-luciferase reporter, luminescence, 16 h; DNA damage induced by 5-fluorouridine; Potency, µM (titrated, usually from 46.1 µM), inactives show top-dose activity change, negative = inhibition, hits mostly inhibitors; 330,000 tested, 2.3% active; note: potency is the fitted concentration of half-maximal effect; % is set by controls: 0 for no effect and ±100 for the full control effect; nearly all actives have a fitted effect of over 55% in size
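Quantitative HTS, concentration-response format. 2,000 cells/well co-treated with 5-fluorouridine and compound, 16 hr in 5% CO2 at 37 °C; ONE-Glo luminescence read after 30 min.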
Active calls of the source: *; u = inconclusive; x = no result shown; [ ] = dose if it differs, or a comment. Rows were chosen to be rich in hits. Some 3.1% of all compounds tested hit in one or more screens of this group. Unless noted, calls come from the whole dose curve; as a rule, active = well fitted curve in the direction sought with a large enough effect; inconclusive = small, poorly fitted or top-dose-only effect, or another doubt; inactive = no such curve, though single readings can be large; an effect the other way counts as inactive or inconclusive.

SMILES	IL-2 act	Nrf2 activator	BRCA1 expr up	ELG1 DNA repair
O=C(Cc1ccc(-n2c(=O)c3ccccc3n(Cc3ccccc3Cl)c2=O)cc1)NCC1CCCO1 (configuration not stated)	0	0%	-19%	9.2µM*
Cc1c(C(=O)N2CCCCC2C)sc2ncnc(N3CCc4ccccc4C3)c12 (configuration not stated)	4	-1%	-43%	21µM*
Cc1ccccc1NCC(=O)N/N=C/c1c(C)c(C(=O)c2ccc(Cl)cc2)n2ccccc12	0	-1%[9.22 µM]	-43%	u
COc1ccc(CN(CCC(c2ccccc2)c2ccco2)C(=O)c2ccco2)cc1 (configuration not stated)	0	4%	-8%	u
Cc1cc(C(=O)CSc2nnc(Nc3ccccc3F)s2)c(C)n1CC1CCCO1 (configuration not stated)	-2	3%	-32%	u
O=C(CN1C(=O)CC(c2ccccc2)Sc2ccccc21)Nc1cccc(Cl)c1 (configuration not stated)	x	0%	-5%	x
Cc1ccc(C(=O)C[n+]2cc(-c3ccc(C)cc3)n3c2CCCCC3)cc1	-1	2%	-75%	16µM*
Cc1cccc(C)c1OCc1nc2ccccc2c(=O)n1/N=C/c1c[nH]c2ccccc12	1	-1%	-101%	8.2µM*
C=C(C)CN=c1scc(C)n1/N=C/c1ccco1	-2	13µM*	15%	18%
COc1ccc(CCNC(=O)c2nc(SCc3ccc(F)cc3)ncc2Cl)cc1OC	x	1%	x	x
CC1(C)Cc2ccccc2C(/C(=N\Nc2cccc(Cl)c2)C(N)=O)=N1	-6	3%	-50%	16µM*
Cc1ccc(C)c(S(=O)(=O)NCC(c2ccco2)S(=O)(=O)c2ccc(F)cc2)c1 (configuration not stated)	x	15%	x	x
COc1ccc(-c2cc(-c3nc4ccccn4c3NCc3ccccc3)ccc2OC)cc1	0	-4%	-82%	2.3µM*
O=C(Cn1ccsc1=NC(=O)C(F)(F)F)c1ccccc1	-2	3%	7.9µM*	u
Cc1ccc2nc(-c3ccc(N4C(=NC(=O)CCC(=O)O)SC5CS(=O)(=O)CC54)cc3)sc2c1 (configuration not stated)	0	4%[9.22 µM]	5.6µM*	u
c1ccc(OCc2cc(-c3ccccc3)no2)cc1	0	0%	5µM*	u
CC(C)C(=O)N1c2ncnn2C2(CCCCC2)[C@@H]2CCCC[C@@H]21	x	0%	x	x
N#CC1=C(N)C(C#N)(C#N)C(c2cccnc2)C2CCCC=C12 (configuration not stated)	x	x	x	7.3µM*
CCN(CC)S(=O)(=O)c1ccc(N2CCOCC2)c(NC(=O)c2ccco2)c1	0	0%	-18%	u
CCOc1ccc(CC(=O)Nc2c(C(=O)Nc3ccc(OC)cc3OC)oc3ccccc23)cc1	x	-1%	-8%	x
COC(=O)c1sc2cccc(F)c2c1S(=O)(=O)N1CCN(c2ccc(F)cc2)CC1	x	6%	x	x
CCCn1c(CNc2ccccc2O)nc2ccccc21	0	14µM*	-37%	u
O=C(NNC(=O)c1cccs1)c1ccc(Br)cc1	0	3%	13µM*	u
c1csc(-c2nc(N3CCCCC3)no2)c1	0	u	6.3µM*	u
Fc1cccc(Cc2c(-c3ccco3)nc3c4ccccc4ccn23)c1	-1	5µM*	2%	x
SMILES	IL-2 act	Nrf2 activator	BRCA1 expr up	ELG1 DNA repair
CC(C)(C)C(=O)N1CCN(c2ccc(NC(=O)c3ccc4c(c3)OCCO4)cc2)CC1	0	0%	-24%	16µM*
O=C(c1cc(-c2ccccc2)nc2ccccc12)N1CCN(c2ccccc2O)CC1	-1	8%	-49%	13µM*
O=C(Nc1ccc(N2CCN(C(=O)c3ccc(Cl)cc3)CC2)cc1)c1ccc([N+](=O)[O-])o1	0	6.3µM*	-89%	u
Cn1cccc1C(=O)C(=O)Nc1ccccc1	0	4%	7.1µM*	u
O=C(NCCc1ccccc1)c1cc(Sc2ccc(F)cc2F)nc2ccccc12	x	4%	x	x
COc1ccc(C2=NOC(CNC(N)=S)C2)cc1 (configuration not stated)	-2	1%	3.2µM*	u
COc1ccc(CCN2C(=O)c3cccc4cccc(c34)C2=O)cc1OC	1	u	-49%	6%
CCN(CC)C(=O)Cn1c(=O)n(CC2CCC(C(=O)NC)CC2)c(=O)c2sccc21 (configuration not stated)	x	-1%	x	x
Cc1cc(C)c(/C=N/NC(=O)c2nnn(-c3nonc3N)c2CN2CCC(C)CC2)c(C)c1	0	0%	-36%	u
O=C(Nc1ccc(F)cc1)C1CCCN(S(=O)(=O)c2cccc3cccnc23)C1 (configuration not stated)	-1	-1%	-3%	u
c1ccc(-c2nc(-c3ccncc3)no2)cc1	0	11µM*	u	x
Cc1oc2ccc(O)c(CN3CCCC3)c2c1C(=O)Nc1ccc(C(C)C)cc1	x	12%	x	x
Cc1cccc(N=Nc2c(C)c(C#N)c(O)[nH]c2=O)c1	-1	3%	-1%	-9%
CCOc1ccc(CCNC(=O)c2cc(C)nc3c2c(C)nn3-c2cccc(F)c2)cc1	x	8%	x	x
COC(=O)CN1C(=O)CSc2ccc(S(=O)(=O)Nc3cccc(Cl)c3C)cc21	x	0%	x	x
CCOc1ccc(N2CC(c3nc4ccccc4n3Cc3cccc(Cl)c3)CC2=O)cc1 (configuration not stated)	x	0%	x	x
Cc1cc(C(=O)NCc2cccs2)c(C)o1	-4	1%	4%	16%
CC1CCc2sc(C(=O)NC3CCCCC3)cc2C1 (configuration not stated)	2	4%	11µM*	u
Cc1c(C(=O)/C=C/c2cccs2)oc2ccc(F)cc12	-2	7.9µM*	-30%	u
COc1cccc(CNC(=O)c2ccc(CS(=O)Cc3ccc(Cl)cc3)o2)c1 (configuration not stated)	x	4%	x	x
CCC1(C)Cc2c(sc3nc(SC)n(Cc4ccccc4)c(=O)c23)CO1 (configuration not stated)	1	1%	13µM*	u
COc1cccc(NC(=O)CSc2nnc3[nH]c(=O)cc(-c4ccccc4)n23)c1	x	-1%	x	x
Nc1nc(CSc2nnnn2-c2ccccc2)nc(N2CCCc3ccccc32)n1	-4	-1%	-76%	16µM*
Cc1oc(-c2cccc3ccccc23)nc1CN1CCN(c2ncnc3ccccc23)CC1	-1	0%	-43%	15µM*
O=C(NCc1ccccc1)C(C1CC1)n1c(CSCCOc2ccccc2)nc2ccccc21 (configuration not stated)	0	x	x	x
O=C(CSc1ncccc1C(=O)O)c1cccc(C(F)(F)F)c1	0	2%	16µM*	u
CN(C)S(=O)(=O)c1cccc(NC(=O)/C=C/c2ccc(S(=O)(=O)N3CCOCC3)cc2)c1	-5	1%	-39%	23µM*
Cc1cc2ccccn2c1C(=O)c1ccc(S(=O)(=O)N(C)C)cc1	1	0%	-13%	16µM*
C/C(=N\NC(=O)CSc1nc2ccccc2s1)c1ccco1	0	7.1µM*	-37%	13%
COC(=O)C(=C/C(C)=C/c1cccs1)C(=O)OC	-4	14µM*	-80%	-15%
